# Screening results as filed in PubChem.
# This is a sample that favours compounds with a hit; in the whole collection about 27% have one here.
# CYP2C9 act: increases human cytochrome P450 2C9 activity. activation factor at 5 µM. AID 1024. hit rate 1.4% among 96,000. P11712. recombinant CYP2C9, luciferin-H conversion, luminescence; active compounds read high; factor 1 = untreated enzyme, 0 = blocked;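 active means activation factor of 2 or more for CYP2C9 at a 5 µM dose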;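 further: 0 = sulfaphenazole-blocked wells and 1 = vehicle-only wells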
# CYP2C19 act: activators of human cytochrome P450 2C19; P33261; recombinant CYP2C19, luciferin-H EGE luminescence; active compounds read high; 0 = fully inhibited enzyme, 1 = untreated enzyme; activation factor at 5 µM; 96,000 tested, under 10 active; AID 1025;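 active means activation factor of at least 2 at 5 µM in the primary screen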;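 further: 0 = wells with 2.5 mM tranylcypromine and 1 = vehicle-only wells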
# CYP2C9 inhib: human CYP2C9 inhibition. hit rate 20% among 96,000. AID 777. P11712. CYP2C9 Supersomes, luciferin-H conversion, luminescence. inhibition, % at 5 µM;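 active means blocking of liver enzyme CYP2C9 beyond about 50% at 5 µM, limit read from the data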
# CYP2C19 inh: inhibitors of human CYP2C19; P33261; CYP2C19 Supersomes, luciferin-H EGE luminescence, 30 min; inhibition, % at 5 µM; hit rate 21% among 96,000; AID 778;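 active means CYP2C19 inhibition above a set limit at 5 µM in the primary screen, cut at about 50% in these data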;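 further: plate controls were negative control wells for no effect and 2.5 mM tranylcypromine positive control for full effect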
# Cav3 T inh: blocks human Cav3.2 T-type calcium channel | B-score at 10 µM | O95180 | hit rate 4% among 100,000 | AID 449739 | Cav3.2-expressing cells, Fluo-4 calcium fluorescence FDSS; active compounds read low;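 active means single-dose well whose peak fluorescence ratio is a statistical outlier from its plate by either plate-standardised score or position-corrected B-score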
# An asterisk follows results filed as active; nt = no result shown.
SMILES,CYP2C9 act,CYP2C19 act,CYP2C9 inhib,CYP2C19 inh,Cav3 T inh
Cc1nnc(SCC(=O)N2CC(=O)Nc3ccccc32)n1-c1ccccc1,1.1,1,-6,1,-0.4
CCOC(=O)c1c(CN2CCOCC2)n(-c2ccccc2)c2cc(Br)c(OC)cc12,0.2,0.5,78*,52*,-3
COc1cccc(OC)c1C(=O)N1CCN(Cc2ccc3c(c2)OCO3)CC1,0.4,0.4,61*,57*,0.0037
CC(=O)Nc1ccc(S(=O)(=O)Nc2cccc(-c3nc4ccccc4o3)c2)cc1,0,0.1,98*,91*,-2.4
COc1cc2oc(=O)ccc2c(OC)c1CC(O)C(C)(C)O (stereo unspecified),nt,nt,nt,nt,-0.14
CN(CCOC(=O)c1cccc(Br)c1)C(C)(C)C,0.4,0.8,60*,25,nt
CCCCOC(=O)C1C2C=C[C@]3(CN(CCCOC)C(=O)[C@H]13)O2 (stereo partly specified),1,1,-3,0,0.89
COC(=O)c1ccc(C2Nc3ccc(/C(C)=N/NC(=O)C(OC)c4ccccc4)cc3C3C=CCC32)cc1 (stereo unspecified),0.7,0.8,34,24,0.43
COc1ccc(Cn2nnnc2C(c2cccs2)N2CCN(c3ccc([N+](=O)[O-])cc3)CC2)cc1 (stereo unspecified),0.3,0.4,73*,63*,-1.6
COc1ccc(-c2noc(CSc3nc4ccccc4c(=O)n3-c3ccccc3)n2)cc1,0.7,0.9,32,9,-2.4
Cc1ccccc1-n1c(=O)c2c(n3cnnc13)-c1ccccc1CC21CCCCC1,1,1.1,-4,-9,2.7
CCOC(=O)c1nnn(-c2nonc2-n2cccc2)c1CN1CCC(C)CC1,0.9,1.1,10,-8,-0.42
CCOC(=O)C1CN(S(=O)(=O)c2ccc(C)cc2)CCN1S(=O)(=O)c1ccc(C)cc1 (stereo unspecified),0.2,0,78*,96*,0.19
CCN(CC)C(=O)Cn1cc(/C=C(\C#N)C(=O)N2CCN(c3ccccc3)CC2)c2ccccc21,0.4,0.3,56*,71*,-1.7
CCCCCCCCc1nc(=S)[nH][nH]1,nt,nt,nt,nt,-0.86
CCCNC(=O)C1(CC2CC(c3ccccc3)=NO2)CCN(C(=O)CCCCCBr)CC1 (stereo unspecified),nt,nt,nt,nt,0.38
COc1ccc(Cn2c(N)c(C#N)c3nc4ccccc4nc32)cc1,0.7,0.8,26,20,nt
CCCN1Cc2cccc(C(=O)NCc3ccc4c(c3)OCO4)c2C1=O,0.6,0.8,38,18,-0.2
Cc1ccc(C)c(N2CCN(S(=O)(=O)c3ccc4c(c3)CCC(=O)N4)CC2)c1,0.2,0.7,78*,35,-2.9
O=C(Nc1ccccc1)O/N=C/c1ccncc1,0.4,0.3,60*,70*,-0.017
CCOC(=O)N1CCN(S(=O)(=O)c2cc(Br)cc3c2N(C(C)=O)C(C)C3)CC1 (stereo unspecified),0.5,0.4,50,64*,1.2
O=C(NCCc1ccncc1)C12CC3CC(CC(C3)C1)C2,0.8,0.1,25,94*,0.037
Cn1c(=O)c2c(nc(NCc3ccc4c(c3)OCO4)n2Cc2ccc(F)cc2)n(C)c1=O,0.8,0.7,23,26,-4.3*
CS(=O)(=O)Nc1ccccc1C(=O)Nc1cc(Cl)cc(Cl)c1,0.6,1,38,0,-0.018
CC(C)CCSc1nc(N2CCOCC2)c2c(c1C#N)CC(C)(C)OC2,0,0.4,98*,63*,-3.8*
SMILES,CYP2C9 act,CYP2C19 act,CYP2C9 inhib,CYP2C19 inh,Cav3 T inh
CCOC(=O)COc1ccc2c(c1)c(C(=O)OCC)c(C)n2CC,0.6,0.2,40,80*,nt
COc1ccc(N2CCN(C(=O)CN(c3ccccc3)S(=O)(=O)c3ccc(OC)cc3)CC2)cc1,0.9,1.2,12,-19,0.71
CCC1(CC)Cc2ccccc2-c2nc(CN3CCOCC3)[nH]c(=O)c21,1,0.9,-3,12,-0.68
Cc1ccc(C)c(C(=O)CSc2n[nH]c(C)n2)c1,0.9,0.4,14,57*,0.38
O=C1CCCN1CCC1CCN(C2CC(=O)N(c3ccc(Cl)cc3)C2=O)CC1 (stereo unspecified),1.3,1.2,-30,-18,0.11
COc1cccc(Cn2nnc(C(=O)NCc3ccc(F)cc3)c2N)c1,1,1.1,-1,-9,-3.6
COC(=O)c1cccc(NC(=O)CSc2nnc(C)n2Cc2ccccc2)c1,0.1,0.3,89*,70*,-0.74
O=C(O)C1C(c2ccccc2)C(C(=O)Oc2ccccc2)C1c1ccccc1 (stereo unspecified),1,1.1,2,-6,-0.89
COc1ccc(/C=N/NC(=O)CSc2nnc(CCCc3ccc(OC)c(C)c3)o2)cc1,0.2,0.2,84*,78*,-1.6
COc1cccc(C(=O)N2CCN(C3CCC(c4ccccc4)CC3)CC2)c1 (stereo unspecified),0.7,0.1,34,91*,0.15
COc1ccc(-c2nc3ccccc3c(=O)n2CCCN2CCOCC2)cc1,0.9,0.1,7,90*,0.84
Cc1ccc(NC(=O)CSc2nnc(-c3ccc(S(=O)(=O)N4CCCC4)cc3)o2)cc1C,0.5,0.8,54*,25,1.2
CCO[C@@H]1OC(C(=O)NC2CC2)=C[C@H](c2coc3ccccc3c2=O)[C@H]1CCCO,nt,nt,nt,nt,-0.029
Cc1cc(=O)[nH]c(N2CCc3ccccc3C2)n1,1.1,0.7,-13,28,0.66
CCC(CC)c1nnc(NC(=O)Oc2ccccc2)s1,0.4,0.9,56*,5,0.013
CCn1c(SCC(=O)N2CCN(c3ccc(Cl)cc3)CC2)nc2ccccc2c1=O,0.5,0.8,47,24,-0.88
COC(=O)c1c(C)[nH]c(C)c1-c1ccc(C)cc1,0.6,0.2,38,82*,-2.7
O=S(=O)(c1cccs1)N1CN(Cc2ccc(F)cc2)c2nc3ccccc3nc21,0.3,0.8,70*,22,-0.46
O=C(CN(Cc1cccs1)C(=O)CNC(=O)c1ccco1)NC1CCCCC1,0.5,0.9,50*,9,1.4
CCn1cnc2cc(NCc3ccncc3)ccc21,0.4,0.5,62*,49,0.9
CC[N+](CC)(CC)C/C(N)=N/O,1,1,0,4,0.053
O=C(NC1CCCc2ccccc21)c1cccc(S(=O)(=O)N2CCN(c3ccccc3)CC2)c1 (stereo unspecified),0.2,0.7,82*,34,-10*
COC(=O)c1cc(OC)c(OC)cc1NC(=S)N1CCN(Cc2ccccc2)CC1,0.6,0,44,100*,nt
COC1CCCCC1Nc1cccc(SC)c1 (stereo unspecified),0.9,0.7,9,29,0.084
CC(C)C(=O)N1CCC2(CC1)Oc1ccc(Cl)cc1C(=O)C21CC(c2cccnc2)=NO1 (stereo unspecified),nt,nt,nt,nt,-0.77
